The supplement of paper PMC10515830
Structures can show the parent of a compound that is named as a salt.

Key:
Details in all cases: 10 µM; exposure time 6 h
[1] = tested on: Danio rerio larvae (5 dpf); assay: difference in excitability vs DMSO (percentage points); higher = more excitable than DMSO
Method in brief: (§1)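 Library compounds were tested at 10 µM final in 100 µL egg water on wild-type 5 dpf zebrafish larvae in 96-well plates for 6 h, with 48 larvae per compound. After 3 h, plates at 28.5 ℃ were imaged every 6 s during a 3-h run of moving lines and 100 ms, 400Hz tones. Behaviours were quantified by Z-LaP Tracker and reported as the compound mean less the vehicle control mean, in percentage points.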

[2] = tested on: Danio rerio larvae (5 dpf); assay: difference in startle response vs DMSO (percentage points); higher = stronger startle than DMSO
Method in brief: as §1

[3] = tested on: Danio rerio larvae (5 dpf); assay: difference in activity during first hour vs DMSO (percentage points); higher = more activity than DMSO
Method in brief: as §1

[4] = tested on: Danio rerio larvae (5 dpf); assay: difference in habituation to acoustic stimuli vs DMSO (percentage points); higher = more habituation than DMSO
Method in brief: as §1

[5] = tested on: Danio rerio larvae (5 dpf); assay: difference in combined optomotor response to red, green and blue moving lines vs DMSO (percentage points); higher = stronger optomotor response than DMSO
Method in brief: as §1

SMILES	difference in excitability [1]	difference in startle response [2]	difference in activity during first hour [3]	difference in habituation to acoustic stimuli [4]	difference [5]
CCCCCN(C)CCC(O)(P(=O)(O)O)P(=O)(O)O [Ibandronate (sodium hydrate)]	-4.51	1.53	-2.16	7.06	-0.0828
O=c1ccn([C@@H]2O[C@H](CO)[C@@H](O)[C@H]2O)c(=O)[nH]1 [Uridine]	-2.47	-2.07	11.4	-2.41	1.41
Cc1cccc(Nc2ccncc2S(=O)(=O)NC(=O)NC(C)C)c1 [Torasemide]	6.87	-10.7	6.15	-5.49	-5.29
CC(=O)OCC(=O)[C@@]12OC(C)(C)O[C@@H]1C[C@H]1[C@@H]3C[C@H](F)C4=CC(=O)C=C[C@]4(C)[C@@]3(F)[C@@H](O)C[C@@]12C [Fluocinonide]	0.338	2.99	-1.35	-2.83	0.257
CC(=O)O[C@H]1C[C@@H]2CC[C@@H]3[C@H](CC[C@@]4(C)[C@H]3C[C@H]([N+]3(C)CCCCC3)[C@@H]4OC(C)=O)[C@@]2(C)C[C@@H]1N1CCCCC1 [Vecuronium (bromide)]	11.8	-0.798	-6.01	3.25	-1.83
Cc1cc(NS(=O)(=O)c2ccc(N)cc2)no1 [Sulfamethoxazole]	0.0564	4.25	9.59	3.04	8.31
CC(C(=O)O)c1ccc(-c2ccccc2)c(F)c1 (racemic) [(±)-Flurbiprofen]	17.6	-8.24	15	-6.69	-3.74
CC1(C)CCC(CN2CCN(c3ccc(C(=O)NS(=O)(=O)c4ccc(NCC5CCOCC5)c([N+](=O)[O-])c4)c(Oc4cnc5[nH]ccc5c4)c3)CC2)=C(c2ccc(Cl)cc2)C1	0.697	-11.3	10.4	2.22	3.34
CC(C)(O)CNc1nc(Nc2ccnc(C(F)(F)F)c2)nc(-c2cccc(C(F)(F)F)n2)n1 [Enasidenib]	15.7	-3.05	12.8	-6.3	2.71
CC(C)OC(=O)CCC/C=C\C[C@@H]1[C@@H](/C=C/C(F)(F)COc2ccccc2)[C@H](O)C[C@@H]1O [Tafluprost]	10.1	-0.187	-16	12.5	-4.17
CC(=O)N(CC(O)CO)c1c(I)c(C(=O)NCC(O)CO)c(I)c(C(=O)NCC(O)CO)c1I (stereo not given) [Iohexol]	1.55	0.754	5.28	-1.14	-0.849
CC(=O)OC(C)C[N+](C)(C)C (stereo not drawn) [Acetyl-β-methylcholine (chloride)]	1.77	1.22	3.93	15	1.43
Cn1nnc2c(C(N)=O)ncn2c1=O [Temozolomide]	-3.41	0.671	-3.71	1.66	5.77
C[C@@H]1CCN(C(=O)CC#N)C[C@@H]1N(C)c1ncnc2[nH]ccc12	-2.24	-4.49	-6.58	-6.59	6.98
NS(=O)(=O)c1cc2c(cc1C(F)(F)F)NCNS2(=O)=O [Hydroflumethiazide]	2.46	7.8	0.32	-1.14	-2.31
C[C@@H](O[C@H]1OCCN(Cc2n[nH]c(=O)[nH]2)[C@H]1c1ccc(F)cc1)c1cc(C(F)(F)F)cc(C(F)(F)F)c1 [Aprepitant]	9.22	-5.06	6.23	-3.45	4.82
NCC[C@H](O)C(=O)N[C@@H]1C[C@H](N)[C@@H](O[C@H]2O[C@H](CN)[C@@H](O)[C@H](O)[C@H]2O)[C@H](O)[C@H]1O[C@H]1O[C@H](CO)[C@@H](O)[C@H](N)[C@H]1O [Amikacin]	5.08	3.94	10.9	2.17	6.4
OCc1cc(C(O)CNCCCCCCOCCCCc2ccccc2)ccc1O (stereo not given) [Salmeterol (xinafoate)]	12.9	-5.05	20.1	-7.62	7.79
CC1CNc2c(cccc2S(=O)(=O)N[C@@H](CCCNC(=N)N)C(=O)N2CC[C@@H](C)C[C@@H]2C(=O)O)C1 (stereo not given in full) [Argatroban]	3.15	2.67	19.4	-4.15	3.46
C[C@H](N[C@@H](CCc1ccccc1)C(=O)O)C(=O)N1CCC[C@H]1C(=O)O [Enalaprilat (hydrate)]	-0.583	-2.87	9.36	1.38	1.55
C=CC(=O)Nc1cc(Nc2nccc(-c3cn(C)c4ccccc34)n2)c(OC)cc1N(C)CCN(C)C	8.96	-2.41	-13.4	-6.69	2.87
CCc1cc2c(cc1N1CCC(N3CCOCC3)CC1)C(C)(C)c1[nH]c3cc(C#N)ccc3c1C2=O	-3.24	3.84	9.56	0.995	0.182
COC(=O)[C@@H]1CC2=CC(=O)CC[C@]2(C)[C@@]23O[C@@H]2C[C@@]2(C)[C@@H](CC[C@@]24CCC(=O)O4)[C@H]13 [Eplerenone]	2.31	-5.25	4.97	4.87	4.83
CC(C)C[C@H](NC(=O)[C@H](Cc1ccccc1)NC(=O)c1cnccn1)B(O)O [Bortezomib]	2.69	2.81	3.67	-1.33	-0.842

SMILES	difference in excitability [1]	difference in startle response [2]	difference in activity during first hour [3]	difference in habituation to acoustic stimuli [4]	difference [5]
C[C@]12CC[C@@H]3c4ccc(O)cc4CC[C@H]3[C@@H]1CC[C@@H]2O [17β-Estradiol]	14.6	-4.36	-22.1	-4.38	-11.6
CO[C@H]1/C=C/O[C@@]2(C)Oc3c(C)c(O)c4c(O)c(c(/C=N/N5CCN(C6CCCC6)CC5)c(O)c4c3C2=O)NC(=O)/C(C)=C\C=C\[C@H](C)[C@H](O)[C@@H](C)[C@@H](O)[C@@H](C)[C@H](OC(C)=O)[C@@H]1C [Rifapentine]	24.8	-0.153	-3.15	6.16	6.78
CCOc1ccc2ccccc2c1C(=O)N[C@@H]1C(=O)N2[C@@H]1SC(C)(C)[C@@H]2C(=O)O [Nafcillin (sodium salt hydrate)]	3.99	-0.0381	19.4	-2.07	5.58
CN(Cc1ccc(C(C)(C)C)cc1)Cc1cccc2ccccc12 [Butenafine (hydrochloride)]	2.06	2.01	-10.7	0.859	-2.95
COc1ccc(CC(C)(C)NC[C@H](O)c2cc(O)cc3c2OCC(=O)N3)cc1 [Olodaterol]	10.9	-5.93	11.8	-9.87	3.03
NC(=O)N1c2ccccc2CC(=O)c2ccccc21 [Oxcarbazepine]	-3.21	8.33	10.1	0.525	8.73
Nc1cc(N2CCCCC2)nc(N)[n+]1[O-] [Minoxidil]	2.04	3.09	-1.78	-5.41	-0.063
C=C1CCN([C@H](C)[C@](O)(Cn2cncn2)c2ccc(F)cc2F)CC1 [Efinaconazole]	14.8	-1.57	-5.8	-7.46	1.58
CC(=O)[C@@]1(O)CC[C@H]2[C@@H]3C[C@H](C)C4=CC(=O)C=C[C@]4(C)[C@@]3(F)[C@@H](O)C[C@@]21C [Fluorometholone]	5.46	1.23	-2.26	4.02	1.57
CN(C)CCC(c1ccc(Br)cc1)c1ccccn1 (stereo not given) [Brompheniramine (maleate)]	4.19	-2.92	-11.7	-3.69	7.28
Cc1cccc(C)c1OCC(C)N (stereo not given) [Mexiletine (hydrochloride)]	9.5	1.48	-2.5	-10.3	1.04
O=C(O)COCCN1CCN(C(c2ccccc2)c2ccc(Cl)cc2)CC1 (stereo not given) [Cetirizine (hydrochloride)]	-1.62	2.46	4.04	-2.99	6.72
CC(=O)NC[C@H]1CN(c2ccc(N3CCOCC3)c(F)c2)C(=O)O1 [Linezolid]	-5.19	5.59	-0.74	3.24	0.137
O=C1NC(=O)C(c2ccccc2)(c2ccccc2)N1 [Phenytoin]	-0.551	-0.35	-12.3	5.69	0.724
CC(C)OC(=O)CCC/C=C\C[C@@H]1[C@@H](/C=C/[C@@H](O)COc2cccc(C(F)(F)F)c2)[C@H](O)C[C@@H]1O [Fluprostenol isopropyl ester]	7.89	-1.38	5.82	8.61	7.99
CCOC(=O)C1=C[C@@H](OC(CC)CC)[C@H](NC(C)=O)[C@@H](N)C1 [Oseltamivir (phosphate)]	1.51	3.38	8.28	-5.42	3.62
C#C[C@]1(O)CC[C@H]2[C@@H]3CCC4=CC(=O)CC[C@@H]4[C@H]3C(=C)C[C@@]21CC [Etonogestrel]	12.2	-2.36	0.0241	-5.37	10.4
Clc1ccc2nsnc2c1NC1=NCCN1 [Tizanidine (hydrochloride)]	1.85	4.3	-8.71	1.04	-0.822
CC(=O)O[C@]1(C(C)=O)CC[C@H]2[C@@H]3CCC4=CC(=O)CCC4=C3[C@@H](c3ccc(N(C)C)cc3)C[C@@]21C [Ulipristal Acetate]	4.89	-8.5	-5.48	5.46	-10.6
CC(=O)Oc1ccccc1C(=O)O [Aspirin]	-1	2.44	2.02	1.42	2.52
CC1(C)O[C@@H]2C[C@H]3[C@@H]4CCC5=CC(=O)C=C[C@]5(C)[C@H]4[C@@H](O)C[C@]3(C)[C@]2(C(=O)CO)O1 [Desonide]	-1.81	-1.62	0.404	6.53	1.67
CCCc1nc2c(C)cc(-c3nc4ccccc4n3C)cc2n1Cc1ccc(-c2ccccc2C(=O)O)cc1 [Telmisartan]	14.6	-11.8	9.61	-3.85	-8.32
O=C1Cc2cc(CCN3CCN(c4nsc5ccccc45)CC3)c(Cl)cc2N1 [Ziprasidone (hydrochloride hydrate)]	26.8	5.81	11.2	-6.75	5.5
